# The list is not random: actives were taken first. Their share in the collection is about 2.9%.
# TRPML1 inh = inhibitors of human TRPML1 channel. TRPML1-inducible cells, Ca2+ dye fluorescence, FDSS; stronger effect = lower value; inhibition of EC80 agonist-evoked calcium signal. 390,000 compounds, 0.02% hits. AID 624415. Q9GZU1. activity change, negative = inhibition, % (no concentration beside the values); in the data active = activity change below about -50%; inconclusive = between about -30% and that limit;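 also: stimulus is agonist 54-4 at its EC80 concentration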
#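 Calcium fluorescence in TRPML1-DL cells induced overnight with Tet: a 110 s read after compound pin addition, then a 110 s antagonist read after challenge with 54-4 at 4 uM final (EC80).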
# DRD3 agonist = activates the human D3 dopamine receptor; 410,000 compounds, 0.58% hits; max activation, %; D3R DiscoveRx beta-arrestin cells, luminescence, 90 min; in the data active = max activation above about 30%
# Target sequence (P35462 whole entry, looked up): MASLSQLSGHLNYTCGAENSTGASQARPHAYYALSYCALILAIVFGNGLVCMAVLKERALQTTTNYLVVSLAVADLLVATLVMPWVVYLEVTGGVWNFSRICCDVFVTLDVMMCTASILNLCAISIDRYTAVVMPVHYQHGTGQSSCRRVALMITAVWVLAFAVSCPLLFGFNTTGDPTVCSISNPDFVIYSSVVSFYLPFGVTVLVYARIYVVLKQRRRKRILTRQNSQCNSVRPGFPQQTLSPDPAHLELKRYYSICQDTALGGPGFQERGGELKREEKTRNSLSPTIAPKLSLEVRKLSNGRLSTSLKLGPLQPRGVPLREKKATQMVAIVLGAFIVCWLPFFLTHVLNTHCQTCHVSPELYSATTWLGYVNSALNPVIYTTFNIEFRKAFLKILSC
#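 Agonist mode: compounds and dopamine controls were applied to plated cells for 90 min at 37 degrees C after an overnight attachment at 1500 cells/well. Luminescent read-out followed 30 - 60 minutes at room temperature with DiscoveRx detection reagent.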
# DRD3 antagonist = antagonists of human D3 dopamine receptor. P35462. D3R cells, DiscoveRx beta-arrestin luminescence, antagonist mode; stronger effect = lower value. max response, negative = inhibition, %. 360,000 compounds, 2.5% hits. AID 652054; in the data active = max response below about -50%; inconclusive = no clear call, values can overlap the other calls
#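 Cells expressing the human receptor were seeded at 1500 cells/well, incubated overnight at 37 degrees C in 5% CO2, then exposed to library compounds with dopamine controls for 90 minutes at 37 degrees C before luminescent detection.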
# TRPML1 ag = agonists of human TRPML1 channel; 410,000 compounds, 0.12% hits; Q9GZU1; activation, % (test concentration not listed); TRPML1-expressing cells, Ca2+ dye fluorescence, FDSS; AID 624414; in the data active = activation above about 50%; inconclusive = mostly about 30% to 49%
#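 Kinetic FDSS Ca2+ read in Tet-induced TRPML1-DL cells (ABD Ca8 dye plus quencher, 45-90 min RT loading): baseline, then compound, then 110 s agonist window; EC80 agonist 54-4 at 4uM final added afterwards for a 110 s antagonist window.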
# Hits are given with their value; - = inactive; ? = inconclusive; . = no result given; ! = not active in a repeat.
SMILES,TRPML1 inh,DRD3 agonist,DRD3 antagonist,TRPML1 ag
c1ccc(-c2ccccc2OCCOCCN2CCCCC2)cc1,-,-,?,-
Cc1ccc(CN2CCN(C3CCN(C(=O)c4ccc(C)cc4)CC3)C(=O)C2=O)cc1,-,-,.,-
COc1ccc(-c2nnc3ccc(SC(C)C)nn23)cc1OC,.,.,.,-
CCOC(=O)SC1=N/C(=C\c2ccc(N(C)C)cc2)C(=O)S1,-,-,-54,-
COc1ccc(C(=O)[C@H]2[C@H]3C(=O)N(c4ccccc4)C(=O)[C@H]3C3C=CC=NN32)cc1 (some centres not stated),-,67.6,-,-
CCC1CCCCN1CCCNC(=O)c1[nH]c2ccccc2c1Sc1ccc(Cl)cc1 (configuration not stated),-,-,.,-
CC(C)=CCN1CCN(C/C(Cl)=C/c2ccccc2)CC1CCO (configuration not stated),-,-,-63,-
COc1ccccc1-c1cc(C(F)(F)F)nc(S(=O)(=O)CCCC(=O)Nc2cccnc2Cl)n1,-,-,-52,-
OC1c2cc(Cl)ccc2-c2c(Cl)cc(Cl)cc21 (configuration not stated),-,-,-,-
O=C(CN1CCN(Cc2ccc(F)cc2)C1=O)NCc1ccccc1,-,-,.,-
COc1ccc(S(=O)(=O)N2CCOCC2)cc1NC(=O)c1ccc2c(c1)OCO2,-,53.5,-,-
COCCCNC(=S)NC1CC2CCC(C1)N2Cc1ccccc1 (configuration not stated),-,-,-59.6,-
COc1ccccc1-c1cc(C(F)(F)F)nc(S(=O)(=O)CCCC(=O)Nc2ccccc2F)n1,-,-,.,-
C#CCOCCOCCOCCNc1nc(N2CCN(C(=O)[C@H]([C@@H](C)CC)n3cc(CCCN=C(N)N)nn3)CC2)nc(N2CCN(C(=O)[C@H](CCCCN)n3cc(CCC(=O)O)nn3)CC2)n1,-,48,-,-
O=C1NN(c2ccc(F)cc2)C(=O)/C1=C/c1cccs1,-,-,-63,-
O=C(COc1ccccc1C(=O)Nc1ccccc1)Nc1ccc(-c2ccccc2)cc1,.,.,.,-
CC1=NN(c2nc(N)nc(/C(C#N)=C/c3ccc([N+](=O)[O-])o3)n2)C(C)(C)C1,-,-,-60.9,-
O=C(NCC(c1cccs1)N1CCOCC1)c1cc(-c2ccc(F)cc2)nc2ccccc12 (configuration not stated),-,-,-69,-
Cc1oc(=O)c(NC(=O)c2ccccc2)cc1C(N)=O,-,-,-,-
COc1ccc(NC(=O)CN2CCc3ccccc3C2)cc1,-,-,-80,-
O=C(CSC1=NCCN1)Nc1cccc([N+](=O)[O-])c1,-,-,-64.5,-
COc1ccc(CNCCC(c2ccc3c(c2)OCO3)c2ccccc2OC)cc1 (configuration not stated),-,-,.,-
O=C1[C@H](Cc2ccccc2)NC/C=C\C[C@@H](c2ccc(Cl)cc2)N1Cc1ccccc1,.,.,.,-
C=CCc1ccccc1OCCCCN1CCCC1,-,-,-83.0,-
COCCOC(=O)c1c(C)nc(SCC(=O)Nc2cccc3ccccc23)c(C#N)c1-c1ccco1,-,-,-65,-
SMILES,TRPML1 inh,DRD3 agonist,DRD3 antagonist,TRPML1 ag
CCN(CCC(=O)Nc1ccc(Br)c(C)c1)Cc1ccccc1,-,-,-82,-
OCCN1CCN(Cc2cc(Br)cc(Br)c2O)CC1,-,-,-51,-
COCCCn1c(N)c(-c2nc3ccccc3n2C)c2nc3ccccc3nc21,-,-,-88,?
Clc1ccc2nc(-c3ccco3)c(Cc3ccsc3)n2c1,.,-,-53,-
Cc1cc(C)c(NC(=O)COC(=O)c2cccc3c2C(=O)c2ccccc2C3=O)c(C)c1,-,31.7,-,-
CCCOC(=O)N[C@@H]1C(=O)N2C(C(=O)OCCC)=C(C)CS[C@H]12,-,-,-53,-
CC(C)C[C@H]1CNC(=S)N1CC1CCCN1C[C@H](Cc1ccc(O)cc1)N1C[C@H](Cc2ccccc2)N(CC2CCCCC2)C1=S (some centres not stated),-,-,-81,-
O=C(O[C@@H]1OC2COC(=O)c3cc(O)c(O)c(O)c3-c3c(cc(O)c(O)c3O)C(=O)O[C@@H]([C@H]1O)[C@@H]2O)c1cc(O)c(O)c(O)c1,-,32.1,-,-
O=C(O)c1ncsc1-c1ccccc1,-,-,-,-
CN(CC(=O)Nc1ccc(Cl)cc1)C(=O)c1cccc(S(=O)(=O)NCc2ccccc2)c1,-,-,-64,-
O=C1CN(C(=O)c2ccc(Cl)cc2Cl)C(c2ccc(F)cc2)c2cc(F)ccc2N1 (configuration not stated),-,-,.,-
COc1cc(OC)nc(Nc2nc(C(N)Cc3ccc(Cl)cc3)cs2)n1 (configuration not stated),.,-,-,-
CCCCCN(CCCCC)c1ccc(/C=C/c2ccnc3ccccc23)cc1,.,.,.,-
Cc1ccc(C)c(N(C(=O)c2nsc(Cl)c2Cl)C(C(=O)NC2CCCC2)c2ccc(O)cc2)c1 (configuration not stated),-,-,-62,-
CC(=NNC(=S)N1CCN(C2CCCCCC2)CC1)c1ccccn1,-,-,?,-
O=C(Nc1ccc2nc(-c3ccc4nc[nH]c4c3)[nH]c2c1)c1cccs1,-,-,-69.2,-
CN1CCN(c2ccc(CNC(=O)C3Cc4c(-c5ccc(Cl)cc5)ccnc4O3)cc2)CC1 (configuration not stated),-,-,-56,-
COc1ccc(C2Nc3ccccc3C(=O)N2Cc2ccccc2)cc1COc1ccccc1F (configuration not stated),.,.,.,-
Fc1ccc2c(c1)Sc1ccc(Cl)cc1CC2N1CCN(CCC2OCCO2)CC1 (configuration not stated),-,-,-93.3,-
CNCCCC12CCC(c3ccccc31)c1ccccc12,-,.,-77!,-
COc1ccccc1CNc1nc(-c2ccco2)nn1C(=O)c1ccccc1[N+](=O)[O-],-,-,.,-
CC1(C)C=Cc2c(ccc3c2OC[C@H](c2ccc(O)cc2O)C3)O1,-,-,-,-
CCOC(=O)C1CCN(Cc2ccccc2C)CC1,-,-,-,-
O=C(Nc1ccc(C(=O)NCCCN2CCN(c3ccccc3)CC2)cc1)C1=CSCCO1,-,-,-73,-
N#CCSc1ncnc2ccccc12,-,-,-55,-
SMILES,TRPML1 inh,DRD3 agonist,DRD3 antagonist,TRPML1 ag
COc1ccc(OCC(O)CN2CCN(c3ccc(OC)cc3)CC2)cc1 (configuration not stated),?,-,?,-
CCOc1ccc(C2C3=C(Nc4nc(N)[nH]c(=O)c42)c2ccccc2C3=O)cc1 (configuration not stated),-,-,-,-
CC(C)(C)OC(=O)NCCc1nnc(SCc2ccccc2Cl)o1,-,-,-,-
C(=C\c1c[nH]c2ccccc12)/c1ccc2ccccc2n1,.,.,.,-
CCOc1ccc(C(=O)OCc2cc(=O)n3nc(C4CCCCC4)sc3n2)cc1,-,-,.,-
CCCCNC(=O)O[C@@H]1C[C@H]2CCCC(=O)N3CC[C@@H](C1)[C@@H]23,-,33,-,-
CCCN1C(=O)c2ccccc2NC1c1ccc(OC)c(COc2cccc(OC)c2)c1 (configuration not stated),.,.,.,-
CON=C1C[C@]2(C[C@@H]3C[C@@H](C/C=C(\C)C[C@@H](C)/C=C/C=C4\CO[C@@H]5[C@H](O)C(C)=C[C@@H](C(=O)O3)[C@]45O)O2)O[C@H](/C(C)=C/C(C)C)[C@H]1C,.,-,.,.
CC1CCC2C(=O)N(c3ccc(C(=O)Oc4cccc5cccnc45)cc3)C(=O)C2C1 (configuration not stated),-,-,-68.5,-
CSc1ccc(OC2(C)CCN(Cc3ccc(OC(C)C)cc3)C2)cc1 (configuration not stated),.,-,?,-
CCCN1CNc2c(c(=O)[nH]c(=S)n2CCc2c(Cl)cccc2Cl)C1,.,.,.,-
CN(C)CCCNC(=O)c1ccc(Cl)c(S(=O)(=O)N2CCCCCC2)c1,-,-,?,-
O=C(Nc1nc2c(s1)CCCC2)c1ccc(Br)s1,-,-,-67,-
